# “And” between values parts separate entries of the source, which are not always exact repeats. Equal values may be shown once. The source made the active and inactive calls.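 How the source made its calls, unless noted: active means inhibition at or above 50% relative to wild type and mutant plate controls; inactive means inhibition below 50%.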
# Tests used:
# [1] = inhibitors of TNFa-induced NFkB p65 translocation, primary screen, imaging, HUVEC, MLSMR starter and 10KST1 sets (AID 438;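 active means inhibition above 20% together with a positive visual image hit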;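 further: compound added about 3h40 before a 20 min TNFalpha stimulation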;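 on inhibition: signal is the nuclear over cytoplasmic p65 intensity ratio per well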); conditions: HUVEC TNFa-induced p65 nuclear translocation; cell count: measured here: nuclei count (cytotoxicity indicator), at 2.08 µM; inhibition: at 2 µM, stronger effect = higher value, 0% TNFa-plus-vehicle, 100% no-TNFa wells
# [2] = inhibitors of mutant huntingtin aggregation, primary screen, imaging, exon1htt(103Q)mCFP cells, high-content imaging (AID 483;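 active means visual image review flags a hit and inhibition of aggregation exceeds 20%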;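 further: compound exposure lasted 3 days before fixation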;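 on nuclei count: percent of the per-plate median nuclei count of sample wells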); conditions: exon1htt(103Q)mCFP cell line, aggregate imaging, at 2 µM; inhibition of aggregation: stronger effect = higher value; nuclei count: measured here: cell count, toxicity
# [3] = inhibitors of E-selectin induction by TNFa, primary screen, imaging, HUVEC, immunofluorescence, MLSMR starter and 10KST1 sets (AID 487;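 active means visually confirmed hit in the image check and inhibition above 20%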;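 on inhibition: signal is fraction of cell area covered by stained E-selectin grains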;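 on nuclei count: 100% = median nuclei count of all wells on the same plate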); conditions: HUVEC TNFalpha-induced E-selectin immunofluorescence imaging, at 2 µM; inhibition: stronger effect = higher value; nuclei count: measured here: cell number, toxicity
# [4] = DUSP6 inhibitors restoring Erk phosphorylation by chemical complementation, primary imaging in DUSP6-transfected HeLa (AID 609;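 active means compounds giving at least 50% inhibition in the cell-based MKP-3 phosphatase rescue imaging test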;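 on inhibition: phospho-Erk level distribution per well compared with pooled transfected vehicle control wells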); conditions: HeLa MKP-3 transfected, phospho-Erk imaging KS statistic, at 10 µM, cells stimulated with TPA for 15 min
# [5] = biological target: Dual specificity protein phosphatase 6 (Homo sapiens) (UniProt Q16828); test: as above; conditions: HeLa MKP-3 transfected, phospho-Erk imaging KS statistic; at 10 µM; stronger effect = higher value; cells stimulated with TPA for 15 min
# [6] = biological target: Voltage-gated potassium channel subunit beta-2 (Rattus norvegicus) (UniProt P62483); test: KvBeta enzyme negative modulators, primary screen, biochemical, NADPH fluorescence (AID 622;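 active means fluorescence slope higher than the sample average by over 3 SD, cut at about -0.22 in these data, passing the limit was not always enough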;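 further: slope of raw intensity against log time taken from 70 to 1610 s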); conditions: recombinant KvBeta, 4-cyanobenzaldehyde reduction, at 10 µM, stronger effect = higher value
# [7] = biological target: Voltage-gated potassium channel subunit beta-2 (Rattus norvegicus) (UniProt P62483); test: KvBeta positive modulators, primary screen, biochemical, NADPH fluorescence (AID 623;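 active means NADPH fluorescence slope more negative than the mean of all samples by about 3 SD, 99.7% confidence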;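 further: fluorescence intensity change per second fitted from 20 to 320 s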); conditions: Recombinant KvBeta, NADPH fluorescence decrease slope, 10 min; at 10 µM; stronger effect = lower value
# [8] = biological target: Alpha-2C adrenergic receptor (Homo sapiens) (UniProt P18825); test: modulators of alpha2C/GIRK thallium flux, primary screen, cell-based, HEK293 alpha2C/GIRK1/2 (AID 624;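 active means fluorescence slope after compound addition differing from the mean of all screened samples at 99.7% confidence, in either direction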;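 further: slope of fluorescence ratio to pre-addition baseline per second over 15 to 24 s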); conditions: thallium flux BTC fluorescence, at 10 µM, actives lie on both sides
# [9] = inhibitors of larval lipid processing in zebrafish, primary screen, whole organism, PED6 fluorescence, gall bladder and intestine (AID 686;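 active means a full or partial loss of lipid-probe fluorescence in the fish gall bladder, intestine or both, judged by eye; inactive means no fluorescence loss, or compound toxic to the fish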;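 further: larvae 5 to 7 days old with five fish per well; signal comes from phospholipase A2 cleavage of quenched PED6 carried via bile; overnight exposure to compound and PED6 before scoring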); conditions: Zebrafish larvae PED6 lipid processing, fluorescence scoring; screened at 20 µM (by protocol)
# [10] = inhibitors of Chlamydomonas gravitaxis, primary screen, whole organism, Chlamydomonas reinhardtii, WT vs cilia-less mutant, absorbance, 96-well (AID 463189); conditions: OD600 absorbance, 2 days, at 10 µM, stronger effect = higher value;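 further: 0% = wild type cc124 cells in DMSO and 100% = ciliumless bld1 mutant cells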
# [11] = inhibitors of Sendai virus-induced IRF3 signaling, primary screen, TLR/RLR signaling modifier project, cell-based, Sendai virus stimulus, luciferase, 10K MLSCN set (AID 602276;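 active means inhibition at or above 50% at 10 µM; inactive means inhibition below 50%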;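 further: firefly luciferase from ISG56 promoter only with Renilla not read in this screen; 0% = Sendai virus plus DMSO and 100% = medium plus DMSO without virus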); conditions: HEK293 RL24 IRF3 luciferase reporter, at 10 µM, stronger effect = higher value
# [12] = inhibitors of poly I:C-induced TLR3 signaling, primary screen, cell-based, poly I:C stimulus, luciferase, 10K MLSCN set (AID 602277;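 active means inhibition of the reporter signal at or above 50%; inactive means inhibition below 50%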); conditions: HEK293-TLR3 RL24 IRF3 luciferase reporter, at 10 µM, stronger effect = higher value
# [13] = measured here: cell density z-score
# [14] = measured here: nuclear c-Myc green intensity z-score
# [15] = measured here: nuclear pErk red intensity z-score, stronger effect = higher value
# Dual specificity protein phosphatase 6 (Homo sapiens), sequence (Q16828 whole entry, looked up): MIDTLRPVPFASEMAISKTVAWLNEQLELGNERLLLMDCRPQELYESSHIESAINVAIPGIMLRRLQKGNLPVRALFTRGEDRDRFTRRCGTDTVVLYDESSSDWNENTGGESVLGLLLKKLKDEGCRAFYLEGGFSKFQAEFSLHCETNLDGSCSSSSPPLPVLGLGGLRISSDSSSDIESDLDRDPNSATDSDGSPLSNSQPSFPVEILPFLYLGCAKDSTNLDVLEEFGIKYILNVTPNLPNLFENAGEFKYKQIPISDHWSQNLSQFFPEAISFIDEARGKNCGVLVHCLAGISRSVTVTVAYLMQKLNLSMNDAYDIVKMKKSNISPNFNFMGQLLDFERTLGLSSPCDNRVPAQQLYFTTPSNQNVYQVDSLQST
# Voltage-gated potassium channel subunit beta-2 (Rattus norvegicus), sequence (P62483 whole entry, looked up): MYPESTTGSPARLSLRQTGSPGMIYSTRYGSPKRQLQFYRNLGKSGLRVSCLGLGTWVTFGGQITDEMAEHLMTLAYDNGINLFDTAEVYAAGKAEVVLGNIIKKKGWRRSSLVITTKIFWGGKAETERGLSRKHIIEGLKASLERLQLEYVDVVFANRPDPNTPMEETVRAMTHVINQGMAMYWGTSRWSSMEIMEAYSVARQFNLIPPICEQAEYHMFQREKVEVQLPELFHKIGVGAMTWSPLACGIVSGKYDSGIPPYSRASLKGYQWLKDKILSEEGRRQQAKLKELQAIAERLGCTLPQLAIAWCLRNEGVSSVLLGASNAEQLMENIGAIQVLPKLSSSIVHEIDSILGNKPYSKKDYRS
# Alpha-2C adrenergic receptor (Homo sapiens), sequence (P18825 whole entry, looked up): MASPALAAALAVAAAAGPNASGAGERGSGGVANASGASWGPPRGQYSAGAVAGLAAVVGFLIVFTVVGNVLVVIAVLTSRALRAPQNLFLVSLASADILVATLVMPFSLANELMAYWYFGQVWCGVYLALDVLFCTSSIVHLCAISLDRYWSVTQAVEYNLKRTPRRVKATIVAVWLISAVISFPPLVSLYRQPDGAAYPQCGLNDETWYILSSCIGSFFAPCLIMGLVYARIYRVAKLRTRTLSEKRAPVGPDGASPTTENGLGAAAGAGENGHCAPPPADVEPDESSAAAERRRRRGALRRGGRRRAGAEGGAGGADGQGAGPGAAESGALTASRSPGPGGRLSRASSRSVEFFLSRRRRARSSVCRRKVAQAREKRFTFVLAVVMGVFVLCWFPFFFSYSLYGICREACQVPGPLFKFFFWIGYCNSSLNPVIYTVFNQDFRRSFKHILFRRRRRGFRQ
SMILES,cell count [1],inhibition [1],inhibition of aggregation [2],nuclei count [2],inhibition [3],nuclei count [3],"z-score [4, 13]","z-score [4, 14]","z-score [4, 15]",inhibition [5],fluorescence slope [6],NADPH fluorescence slope [7],slope [8],outcome [9],inhibition [10],inhibition [11],inhibition [12]
COc1ccccc1NC(=O)C1=C(C)NC(SCC(=O)c2ccc(C)cc2)=C(C#N)C1c1ccco1 (stereo not drawn),529,-0.5% (inactive),9.6% (inactive),99.4%,6.5% (inactive),114%,0.647,-0.415,1.41,-2.07% (inactive),-0.481 (inactive),-7.1e-05 (inactive),0.00753 (inactive),inactive,36.3% (inactive),-17.3% (inactive),-56.3% (inactive)
Cc1nn(C)cc1/C=N/O,677,-4.1% (inactive),-2.1% (inactive),83.6%,-8.8% (inactive),140%,0.232,-1.13,-0.23,-1.12% (inactive),-0.494 (inactive),-0.000175 (inactive),0.00422 (inactive),inactive,7.83% (inactive),15.8% (inactive),19% (inactive)
Cc1nc(/N=C(\N)Nc2ccccc2)nc2ccccc12,304,2.5% (inactive),-14% (inactive),103%,-112% (inactive),110%,0.361,0.688,0.354,-0.624% (inactive),-0.38 (inactive),2.3e-05 (inactive),0.0057 (inactive),inactive,7.3% (inactive),-6.34% (inactive),-21.7% (inactive)
CC(C[N+](C)(C)C)OC(N)=O (stereo not drawn),492,17.2% (inactive),-16.6% (inactive),106%,-25.7% (inactive),125%,-0.295,0.566,-0.0176,5.42% (inactive),-0.491 (inactive),-6.6e-05 (inactive),0.00575 (inactive),inactive,4.16% (inactive) and 23.3% (inactive),14.7% (inactive),38.3% (inactive)
CN(C1CCS(=O)(=O)C1)S(=O)(=O)c1cccc2nsnc12 (stereo not drawn),506,-15.3% (inactive),-7.5% (inactive),117%,-64.1% (inactive),135%,0.217,0.807,-0.289,-16.8% (inactive),-0.513 (inactive),-6.5e-05 (inactive),0.00498 (inactive),inactive,19.4% (inactive),15.8% (inactive),14.5% (inactive)
Nc1ccc2[nH]ncc2c1,684,7.9% (inactive),-14.5% (inactive),106%,-64.7% (inactive),141%,0.816,1.08,-0.122,27.9% (inactive),-0.496 (inactive),-6.9e-05 (inactive),0.00441 (inactive),inactive,-11% (inactive),11.4% (inactive),31.1% (inactive)
COc1ccccc1-n1c(=O)c2c3c(sc2n2c(SC(C)C)nnc12)CCC3,643,-11.3% (inactive),31.3% (active),93.7%,-68% (inactive),145%,1.45,-1.07,1.13,-11% (inactive),-0.248 (inactive),1.3e-05 (inactive),0.005 (inactive),inactive,34.4% (inactive),0.779% (inactive),20.4% (inactive)
CCCCOc1cc(C(=O)NCCN(CC)CC)c2ccccc2n1,511 and 578,-5.3% (inactive) and -4.6% (inactive),9.3% (inactive) and -1.1% (inactive),92.4% and 92.8%,13% (inactive) and -47.1% (inactive),125% and 129%,-0.0512 and 0.242,1.21 and -0.093,0.116 and 1.52,11.3% (inactive) and -6.41% (inactive),-0.452 (inactive) and -0.465 (inactive),-7.4e-05 (inactive) and -5.9e-05 (inactive),0.00498 (inactive) and 0.00574 (inactive),inactive,1.51% (inactive) and 12.2% (inactive),4.17% (inactive) and 5.36% (inactive),54.6% (active) and 61.4% (active)
CC(C)OC(=O)C(CC(=O)O)NCc1ccccc1 (stereo not drawn),518,-2% (inactive),15% (inactive),65.3%,-117% (inactive),118%,0.414,0.989,0.212,1.75% (inactive),-0.296 (inactive),2.8e-05 (inactive),0.00502 (inactive),inactive,-6.73% (inactive),14.9% (inactive),20.3% (inactive)
C[C@]12CC[C@H]3[C@@H](CCC4=CC(=O)CC[C@@]43C)[C@@H]1CC[C@@H]2C(=O)CO,632,-0.8% (inactive),4.5% (inactive),37.5%,-114% (inactive),118%,-0.564,-1.57,-0.166,-2.46% (inactive),-0.521 (inactive),-1e-05 (inactive),0.00387 (inactive),inactive,-3.19% (inactive),1.11% (inactive),43.7% (inactive)
CCSc1nc(N)c(C#N)c(-c2ccccc2Cl)c1C#N,494,-3.2% (inactive),25.1% (inactive),71.7%,-29% (inactive),107%,-2.31,3.1,0.136,-5.89% (inactive),-0.473 (inactive),-0.000189 (inactive),0.00512 (inactive),inactive,-6.34% (inactive),-0.977% (inactive),7.05% (inactive)
CC(C)(C)NCC(O)c1cc(O)cc(O)c1 (stereo not drawn),472,-2.4% (inactive),21.1% (inactive),89.3%,-7% (inactive),88.9%,0.22,-3,-0.525,1.38% (inactive),-0.472 (inactive),-6.7e-05 (inactive),0.00544 (inactive),inactive,6.82% (inactive) and -7.52% (inactive),7.09% (inactive),35.9% (inactive)
CC1Cc2ccccc2N1NC(=O)c1ccc(Cl)c(S(N)(=O)=O)c1 (stereo not drawn),657,-3.7% (inactive),4.2% (inactive),112%,-59.9% (inactive),121%,0.724,-0.336,-0.652,21.2% (inactive),-0.544 (inactive),-5e-05 (inactive),0.0056 (inactive),inactive,18.3% (inactive),-7.5% (inactive),-10.9% (inactive)
CC1(C)Cc2c(sc3c2C2=NCCN2C=N3)CO1,624,-7% (inactive),4.2% (inactive),124%,-54.1% (inactive),139%,-0.0476,0.11,-0.119,-2.69% (inactive),-0.328 (inactive),-8.5e-06 (inactive),0.00463 (inactive),inactive,63.1% (active),-17.5% (inactive),-3.31% (inactive)
COc1ccc(NS(=O)(=O)c2ccc(N)cc2)nn1,634,-10.4% (inactive),-19.4% (inactive),99.2%,-67.7% (inactive),114%,-2.14,-1.5,2.96,3.45% (inactive),-0.412 (inactive),5.7e-06 (inactive),0.00455 (inactive),inactive,15% (inactive),15.8% (inactive),27.8% (inactive)
Cn1c(-n2c(-c3ccco3)nc3ccccc3c2=O)nc2ccccc21,589,-10.5% (inactive),32% (inactive),109%,-8.3% (inactive),126%,0.944,0.431,-0.392,8.31% (inactive),-0.351 (inactive),-6.3e-06 (inactive),0.00557 (inactive),inactive,9.97% (inactive),20.8% (inactive),6.14% (inactive)
CO[C@H]1C[C@@H]2CC[C@@H](C)[C@@](O)(O2)C(=O)C(=O)N2CCCC[C@H]2C(=O)O[C@H]([C@H](C)C[C@@H]2CC[C@@H](O)[C@H](OC)C2)CC(=O)[C@H](C)C=C(C)[C@@H](O)[C@@H](OC)C(=O)[C@H](C)C[C@H](C)C=CC=CC=C1C,629,-23.5% (inactive),3.4% (inactive),97%,-63% (inactive),106%,0.947,0.453,0.871,19.2% (inactive),-0.462 (inactive),-3.4e-05 (inactive),0.00536 (inactive),inactive,44.3% (inactive),21.8% (inactive),43.8% (inactive)
C[C@@H]1C[C@H]2[C@@H]3CCC4=CC(=O)C=C[C@]4(C)[C@@]3(F)[C@@H](O)C[C@]2(C)[C@H]1C(=O)CO,647,-8.8% (inactive),0% (inactive),59.5%,-68% (inactive),134%,1.14,0.339,-1.14,31.1% (inactive),-0.536 (inactive),-9.8e-05 (inactive),0.00544 (inactive),inactive,4.88% (inactive),-17.5% (inactive),-9.26% (inactive)
CCOC(=O)CSC1=C(C#N)C(c2ccc3c(c2)OCO3)CC(=O)N1 (stereo not drawn),562,-1.1% (inactive),-16.1% (inactive),82.2%,-43.4% (inactive),80.7%,-0.992,0.745,0.964,3.66% (inactive),-0.471 (inactive),-0.000313 (inactive),0.00534 (inactive),inactive,14.3% (inactive),36.8% (inactive),34.7% (inactive)

# — PubChem BioAssay
